# In PubChem BioAssay:
# “And” between values parts separate entries of the source, which are not always exact repeats. Equal entries are not always repeated. The source made the active and inactive calls. Cut-off read from the data, not from the text of the source, unless noted: active = inhibition above about 80%; inactive = the rest.
# Legend:
# [1] = sensitizers of A549 cells to miR-34 induction, primary screen, imaging, A549 dox-inducible miR-34, nuclei and caspase counts (AID 1347080;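 active = compounds whose cell count with miR-34 switched on is under 0.7 times the count with it off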); settings: A549 miR-34 inducible, Hoechst nuclei count, 48 h
# [2] = survival rescue of mitochondrial mutant cells in low glucose, primary screen, MELAS cybrids, Rieske KO mouse fibroblasts, CellTiter-Glo (AID 1508586;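 active = mean z-score across replicates of 1.96 or higher in either the MELAS or the Rieske mutant cell line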;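 note: z relative to plate mean and SD of compound and empty wells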)
# [3] = LFS_MB_P medulloblastoma growth inhibition, cell-based, chromothripsis tumors, cisplatin or BGB combos (AID 1671449); settings: LFS_MB_P medulloblastoma cells;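 note: cells exposed for 96 hours; 0% = vehicle DMSO and 100% = killing by high DMSO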
# [4] = HDN33 neuroblastoma growth inhibition, cell-based, chromothripsis tumors, cisplatin or BGB combos (AID 1671450); settings: HDN33 neuroblastoma cells, stronger effect = higher value;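 note: cells exposed to compound for four days; 0% = vehicle DMSO and 100% = cell killing by high DMSO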
# [5] = ICB984 medulloblastoma cell growth inhibition, synergistic combos for chromothripsis tumors, cisplatin or BGB combos (AID 1671451; call rule not given here;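 note: cells exposed for 96 hours before readout; 0% = vehicle DMSO and 100% = killing by high DMSO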); settings: ICB984 medulloblastoma cells, drug combinations, stronger effect = higher value
# [6] = LFS_MB_1R medulloblastoma cell growth inhibition, synergistic combos for chromothripsis tumors, cisplatin or BGB combos (AID 1671452); settings: LFS_MB_1R medulloblastoma cells, stronger effect = higher value;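 note: cells exposed for 96 hours before readout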
# [7] = HTB85 osteosarcoma cell growth inhibition, synergistic combos for chromothripsis tumors, BGB or cisplatin IC20 combos (AID 1671453); settings: HTB85 osteosarcoma cells, drug combinations, stronger effect = higher value;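 note: cells exposed for 96 hours before readout; 0% = vehicle DMSO and 100% = high DMSO killing control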
# [8] = CRL2098 osteosarcoma cell growth inhibition, synergistic combos for chromothripsis tumors, BGB or cisplatin IC20 combos (AID 1671454); settings: CRL2098 osteosarcoma cells, drug combinations, stronger effect = higher value;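 note: cells exposed for 96 h before readout; 0% = vehicle DMSO and 100% = killing by high DMSO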
# [9] = HD-MB03 medulloblastoma cell growth inhibition, synergistic combos for chromothripsis tumors, BGB or cisplatin IC20 combos (AID 1671455; in the data active = inhibition above about 83%;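 note: 0% = vehicle DMSO and 100% = high DMSO as cytotoxic control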); settings: HD-MB03 medulloblastoma cells, stronger effect = higher value
# [10] = UWB1.289 ovarian carcinoma cell growth inhibition, synergistic combos for chromothripsis tumors, BGB or cisplatin combos (AID 1671456); settings: UWB1.289 ovarian carcinoma cells, stronger effect = higher value;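 note: cells exposed to compound for four days; 0% = vehicle DMSO and 100% = killing by high DMSO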
# [11] = LFS_MB_2R medulloblastoma cell growth inhibition, synergistic combos for chromothripsis tumors, cisplatin combos (AID 1671457); settings: LFS_MB_2R medulloblastoma cells, stronger effect = higher value;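 note: cells exposed to compound for four days before readout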
# [12] = MDA-MB-436 breast carcinoma cell growth inhibition, synergistic combos for chromothripsis tumors, BGB or cisplatin combos (AID 1671458; call rule not given here;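 note: cells exposed for 96 hours; 0% = vehicle DMSO and 100% = killing by high DMSO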); settings: MDA-MB-436 breast carcinoma growth inhibition, drug combinations, stronger effect = higher value
# [13] = UWB1.289_BRCA1 ovarian cancer growth, cell-based, BGB or cisplatin combinations (AID 1671459); settings: UWB1.289 BRCA1 ovarian carcinoma, drug combinations, stronger effect = higher value
# [14] = human astrocyte viability loss, single and combined drugs, cytotoxicity control for chromothriptic childhood tumor combination screen, cell-based, BGB or cisplatin IC20 combos (AID 1671460); settings: Human astrocytes, drug combinations, stronger effect = higher value;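 note: cells exposed to compounds for 96 hours before viability readout; 0% = vehicle and 100% = killing control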
# [15] = growth inhibition of BT084 medulloblastoma cells, cell-based, ICGC_MB145, cisplatin and BGB IC40 combos (AID 1671461); settings: drug combinations, stronger effect = higher value;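 note: cells exposed to drugs for 96 hours; 0% = vehicle DMSO and 100% = high DMSO full killing control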
# [16] = growth inhibition of RCMB18 medulloblastoma cells, cell-based, cisplatin and BGB IC40 combos (AID 1671462); settings: stronger effect = higher value;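 note: cells exposed to compound for four days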
# [17] = growth inhibition of CRL1545 osteosarcoma cells, cell-based, cisplatin and BGB IC20 combos (AID 1671464); settings: stronger effect = higher value;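 note: cells exposed to compound for 96 hours before readout; 0% = vehicle DMSO and 100% = high DMSO killing control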
# [18] = hESC survival regulators, cell-based (AID 493140; call rule not given here;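 note: cells exposed to compounds for four days before counting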); settings: human embryonic stem cell survival screen; stronger effect = higher value
# [19] = liver-stage malaria parasite growth inhibition, primary screen, cell-based, HepG2, luciferase luminescence, HepG2 viability (AID 624349; in the data active = parasite load remaining mostly below about 12%, no sharp cut-off; inactive = mostly above about 10%;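 note: 100% = mean of DMSO negative control wells on the same plate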); settings: P. berghei liver stage in HepG2, luciferase luminescence, concentration not given here; parasite load remaining: stronger effect = lower value; viability: measured here: HepG2 viability without parasites
# [20] = stronger effect = lower value, cell number ratio, induced over uninduced
# [21] = measured here: relative caspase fold change +Dox/-Dox
# [22] = measured here: total cells with miR-34 induction, stronger effect = lower value
# [23] = measured here: total cells without miR-34 induction
# [24] = MELAS cybrid survival, CellTiter-Glo 48 h, stronger effect = higher value
# [25] = Rieske KO mouse fibroblast survival, CellTiter-Glo 72 h
# [26] = measured here: combination with BGB IC40, at 0.05 µM
# [27] = measured here: with BGB IC20 combination, at 0.5 µM
# [28] = measured here: with cisplatin IC20 combination, at 0.5 µM
# [29] = measured here: combination with cisplatin, at 0.5 µM
# [30] = measured here: combination with cisplatin, at 5 µM
smiles,measurement,setting,value
CC(Oc1cc(-c2cnn(C3CCNCC3)c2)cnc1N)c1c(Cl)ccc(F)c1Cl (stereo not drawn),fold change,[1]; [20],0.89 (inactive) and 0.888 (inactive)
same,fold change,[1]; [21],0.695 and 1.44
same,cell count,[1]; [22],6060 and 1510
same,cell count,[1]; [23],6810 and 1700
same,z-score,[2]; [24],-0.618 (inactive) and 0.388 (inactive)
same,z-score,[2]; [25],-0.613 and -1.18
same,inhibition,"[3]; at 0.5 µM, stronger effect = higher value",-14.5% (inactive)
same,inhibition,"[3]; measured here: combination with BGB IC20, at 0.005 µM",-15.8%
same,inhibition,"[3]; measured here: combination with BGB IC40, at 0.005 µM",-3.96%
same,inhibition,[3]; [26],-10.8%
same,inhibition,"[3]; measured here: combination with cisplatin, at 0.5 µM, stronger effect = higher value",-18.2%
same,inhibition,"[3]; measured here: combination with cisplatin, at 5 µM, stronger effect = higher value",-60.7%
same,inhibition,"[4]; BGB combo, at 5 µM",54.9%
same,inhibition,[4]; at 0.5 µM,3.71% (inactive)
same,inhibition,"[4]; cisplatin combo, at 5 µM",68.7%
same,inhibition,[4]; [27],-2.84%
same,inhibition,[4]; [28],14.2%
same,inhibition,"[4]; single agent, at 5 µM",74.1%
same,inhibition,"[5]; BGB IC20 combo, at 0.005 µM",9.17%
same,inhibition,"[5]; BGB IC40 combo, at 0.005 µM",-17.8%
same,inhibition,"[5]; BGB IC40 combo, at 0.05 µM",44.6%
same,inhibition,[5]; at 0.5 µM,-13.1% (inactive)
same,inhibition,"[5]; cisplatin combo, at 0.05 µM",42.6%
same,inhibition,"[5]; cisplatin combo, at 0.5 µM",-13.5%
same,inhibition,"[5]; cisplatin combo, at 5 µM",-41.4%
same,inhibition,"[5]; measured here: 5 uM single agent, at 5 µM",-10.6%
same,inhibition,[6]; at 0.5 µM,-9.48% (inactive)
same,inhibition,[6]; [26],5.36%
same,inhibition,[6]; [29],-34%
same,inhibition,[6]; [30],26.2%
same,inhibition,[7]; at 0.5 µM,2.72% (inactive)
same,inhibition,"[7]; measured here: with BGB IC20, at 0.5 µM",0.991%
same,inhibition,"[7]; measured here: with BGB IC20, at 5 µM",44.7%
same,inhibition,"[7]; measured here: with cisplatin IC20, at 0.5 µM",4.34%
same,inhibition,"[7]; measured here: with cisplatin IC20, at 5 µM",12.6%
same,inhibition,"[7]; single agent, at 5 µM",47.7%
same,inhibition,[8]; at 0.5 µM,-32.5% (inactive)
same,inhibition,"[8]; measured here: combination with BGB at IC20, at 0.5 µM",-20.2%
same,inhibition,"[8]; measured here: combination with cisplatin at IC20, at 0.5 µM",-64.1%
same,inhibition,[9]; at 0.5 µM,3.43% (inactive)
same,inhibition,"[9]; measured here: combo with BGB at IC20, at 0.5 µM",-2.99%
same,inhibition,"[9]; measured here: combo with cisplatin at IC20, at 0.5 µM",13.3%
same,inhibition,[10]; at 0.5 µM,11.5% (inactive)
same,inhibition,"[10]; measured here: inhibition with BGB combination, at 0.05 µM",17.9%
same,inhibition,"[10]; measured here: inhibition with cisplatin combination, at 0.05 µM",12.8%
same,inhibition,[11]; at 0.5 µM,-6.87% (inactive)
same,inhibition,[11]; [29],-10.6%
same,inhibition,[11]; [30],26.8%
same,inhibition,[12]; at 0.5 µM,2.15% (inactive)
same,inhibition,"[12]; measured here: BGB combination, at 0.5 µM",0.074%
same,inhibition,"[12]; measured here: BGB combination, at 5 µM",18.2%
same,inhibition,"[12]; measured here: cisplatin combination, at 0.5 µM",3.61%
same,inhibition,"[12]; measured here: cisplatin combination, at 5 µM",29.4%
same,inhibition,"[13]; BGB combination, concentration series, at 5 µM",53.7%
same,inhibition,[13]; at 0.5 µM,8.71% (inactive)
same,inhibition,"[13]; cisplatin combination, concentration series, at 5 µM",38.8%
same,inhibition,[14]; at 0.5 µM,-2.23% (inactive)
same,inhibition,"[14]; measured here: combo with BGB IC20, at 0.5 µM",-5.88%
same,inhibition,"[14]; measured here: combo with cisplatin IC20, at 0.5 µM",-4.28%
same,inhibition,[15]; at 0.5 µM,5.1% (inactive)
same,inhibition,"[15]; cisplatin combination, at 0.5 µM",-5.89%
same,inhibition,"[15]; cisplatin combination, at 5 µM",96.5%
same,inhibition,"[15]; measured here: BGB IC40 combination 0.05 uM, at 0.05 µM",-35.9%
same,inhibition,"[15]; single agent, at 5 µM",55.8%
same,inhibition,[16]; at 0.5 µM,16.2% (inactive)
same,inhibition,"[16]; cisplatin combo, at 5 µM",34.5%
same,inhibition,"[16]; measured here: BGB IC40 combination, at 0.05 µM",5.63%
same,inhibition,[16]; [29],33%
same,inhibition,"[16]; single agent, at 5 µM",51.6%
same,inhibition,[17]; at 0.5 µM,-10% (inactive)
same,inhibition,[17]; [27],-14.1%
same,inhibition,[17]; [28],-9.79%
same,inhibition,"[17]; single agent, at 0.05 µM",7.84%
same,inhibition,"[17]; single agent, at 5 µM",64%
CCSc1ccc2c(c1)N(CCCN1CCN(C)CC1)c1ccccc1S2,survival,[18],1.5 (inactive)
same,parasite load remaining,[19],77.3% (inactive)
same,viability,[19],70.9%
same,fold change,[1]; [20],0.933 (inactive)
same,fold change,[1]; [21],0.655
same,cell count,[1]; [22],7330
same,cell count,[1]; [23],7860
same,z-score,[2]; [24],-1.53 (inactive)
same,z-score,[2]; [25],0.455
